Here are results for 25 molecules from PubChem BioAssay (NCI).

The structures appear in SMILES notation. The panel holds about 79,000 compounds, 15% with a hit somewhere; the sample as a whole holds those more often. Calls of active or inactive are those of the source. Rule as the data show it: active = growth inhibition above about 70%; inactive = the rest.

One assay is described as follows: NCI Yeast Anticancer Drug Screen. Data for the rad18 strain (AID 177). The note with it: S. cerevisiae rad18 mutant growth inhibition; at 3.7 µM; hits give high values. The essentials: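 Inhibition values reflect reduced yeast growth compared with vehicle-treated controls, using a strain engineered with a DNA damage repair defect.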
`O=[N+]([O-])c1cc[n+]([O-])cc1`: the growth inhibition was 0% (inactive).

For the molecule `COC(=O)CC1(O)C(/C=C/c2ccccc2)C(C(=O)OC)C(=O)C(C(=O)OC)C1C(=O)OC` (stereo not given), the growth inhibition was -2% (inactive).

As to `CC(C)(C)c1ccc(NS(=O)(=O)c2ccc(N)cc2)cc1`, the growth inhibition is 3% (inactive).

As for `CCN(CC)CCNc1ccc([N+](=O)[O-])c2nc3ccccc3c(N)c12`, the growth inhibition is -9% (inactive).

On to `CCCCN(CCCC)C(=O)/C=C/c1ccccc1`, for which the growth inhibition is -9% (inactive).

On to `O=c1[nH]c(-c2ccccc2)nc2c1sc1nc3ccccc3n12`, for which the growth inhibition was -38% (inactive).

`Cc1ccc(S/C(=C\C(=O)O)c2ccccc2)cc1`: the growth inhibition was 4% (inactive).

With `Cc1cc(S(=O)(=O)Nc2nnc3cnc4ccccc4n23)c(S)cc1Cl`, the growth inhibition is -1% (inactive).

For the molecule `O=C(/C=C/c1cc(Cl)cc(Cl)c1O)c1cccc(O)c1`, the growth inhibition is 13% (inactive).

In the case of `NC1CCCCC1N.Nc1c(N=Nc2ccc(-c3ccc(N=Nc4cc(S(=O)(=O)[O-])c5ccccc5c4N)cc3)cc2)cc(S(=O)(=O)[O-])c2ccccc12.[OH3+].[OH3+].[Pt+4]`, the growth inhibition is -2% (inactive).

Regarding `COC(=O)CCC(NC(=S)N/N=C(\C)c1ccccn1)C(=O)OC` (stereo not given), the growth inhibition is -27% (inactive).

`COc1cc(C2SCC(=O)N2c2ccc(-c3ccc(-n4c(-c5ccccc5)nc5ccccc5c4=O)cc3)cc2)ccc1O` (stereo not given): the growth inhibition was -1% (inactive).

For the molecule `Cc1c(C(C)C)cc(OCCO)cc1C(C)C`, the growth inhibition was -7% (inactive).

On to `C=C(Cl)COC(=O)Nc1cccc(Cl)c1`, for which the growth inhibition is -2% (inactive).

As to `COc1c(O)c(C=O)c(Br)c(C=O)c1O`, the growth inhibition is -1% (inactive).

For `O=[N+]([O-])c1cc(Cl)cnc1Br`, the growth inhibition is 10% (inactive).

Consider `Cc1ccc2c(c1)C1(SC(C)C(=O)N1c1ccc(Cl)cc1)C(=O)N2` (stereo not given), for which the growth inhibition is 17% (inactive).

Consider `COc1cc(CSc2ccc(O)cc2)cc(O)c1O`, for which the growth inhibition was 1% (inactive).

As for `Cc1ccc2c3ccc4c(c3n(C)c2c1)C(=O)C=CC4=O`, the growth inhibition is 14% (inactive).

For the molecule `O=C(Nc1ccc(Cl)cc1)Nc1nnc2nc(C(C(=O)c3cccc([N+](=O)[O-])c3Cl)c3nc4nnc(NC(=O)Nc5ccc(Cl)cc5)n4[nH]c3=O)c(=O)[nH]n12`, the growth inhibition was -3% (inactive).

Consider `O=C(O)C1CC(c2ccccc2)=NN1c1ccccc1` (stereo not given), for which the growth inhibition is -37% (inactive).

For the molecule `CCCCc1ccc(-n2c(C)c(COC(=O)NC)c(COC(=O)NC)c2C)cc1`, the growth inhibition is -1% (inactive).

Take `CCC(=O)c1cc(C(=O)C(=S)SC)cc(C(=O)C(=S)SC)c1`: the growth inhibition was 49% (inactive).

Consider `CCn1c(O)c(C=Nc2ccccc2)s/c1=N/Nc1nc(-c2ccccc2)cs1`, for which the growth inhibition is -3% (inactive).

With `Cc1nc2ccccc2nc1NNc1ccccc1`, the growth inhibition is -2% (inactive).

The same assay, now with this note: S. cerevisiae rad18 mutant growth inhibition; at 11.0 µM; hits give high values.
Turning to `O=[N+]([O-])c1cc[n+]([O-])cc1`, the growth inhibition was 3% (inactive).

As for `COC(=O)CC1(O)C(/C=C/c2ccccc2)C(C(=O)OC)C(=O)C(C(=O)OC)C1C(=O)OC` (stereo not given), the growth inhibition was -4% (inactive).

As to `CC(C)(C)c1ccc(NS(=O)(=O)c2ccc(N)cc2)cc1`, the growth inhibition was 15% (inactive).

On to `CCN(CC)CCNc1ccc([N+](=O)[O-])c2nc3ccccc3c(N)c12`, for which the growth inhibition was -10% (inactive).

In the case of `CCCCN(CCCC)C(=O)/C=C/c1ccccc1`, the growth inhibition is -3% (inactive).

As to `O=c1[nH]c(-c2ccccc2)nc2c1sc1nc3ccccc3n12`, the growth inhibition is -39% (inactive).

`Cc1ccc(S/C(=C\C(=O)O)c2ccccc2)cc1`: the growth inhibition was 7% (inactive).

For `Cc1cc(S(=O)(=O)Nc2nnc3cnc4ccccc4n23)c(S)cc1Cl`, the growth inhibition is 21% (inactive).

For the molecule `O=C(/C=C/c1cc(Cl)cc(Cl)c1O)c1cccc(O)c1`, the growth inhibition was 56% (inactive).

Regarding `NC1CCCCC1N.Nc1c(N=Nc2ccc(-c3ccc(N=Nc4cc(S(=O)(=O)[O-])c5ccccc5c4N)cc3)cc2)cc(S(=O)(=O)[O-])c2ccccc12.[OH3+].[OH3+].[Pt+4]`, the growth inhibition is 25% (inactive).

Consider `COC(=O)CCC(NC(=S)N/N=C(\C)c1ccccn1)C(=O)OC` (stereo not given), for which the growth inhibition was 10% (inactive).

As for `COc1cc(C2SCC(=O)N2c2ccc(-c3ccc(-n4c(-c5ccccc5)nc5ccccc5c4=O)cc3)cc2)ccc1O` (stereo not given), the growth inhibition was 0% (inactive).

For the molecule `Cc1c(C(C)C)cc(OCCO)cc1C(C)C`, the growth inhibition is -5% (inactive).

`C=C(Cl)COC(=O)Nc1cccc(Cl)c1`: the growth inhibition is 8% (inactive).

Consider `COc1c(O)c(C=O)c(Br)c(C=O)c1O`, for which the growth inhibition was 5% (inactive).

For `O=[N+]([O-])c1cc(Cl)cnc1Br`, the growth inhibition was 18% (inactive).

Regarding `Cc1ccc2c(c1)C1(SC(C)C(=O)N1c1ccc(Cl)cc1)C(=O)N2` (stereo not given), the growth inhibition is 54% (inactive).

With `COc1cc(CSc2ccc(O)cc2)cc(O)c1O`, the growth inhibition is 2% (inactive).

For the molecule `Cc1ccc2c3ccc4c(c3n(C)c2c1)C(=O)C=CC4=O`, the growth inhibition was 15% (inactive).

Turning to `O=C(Nc1ccc(Cl)cc1)Nc1nnc2nc(C(C(=O)c3cccc([N+](=O)[O-])c3Cl)c3nc4nnc(NC(=O)Nc5ccc(Cl)cc5)n4[nH]c3=O)c(=O)[nH]n12`, the growth inhibition was -12% (inactive).

On to `O=C(O)C1CC(c2ccccc2)=NN1c1ccccc1` (stereo not given), for which the growth inhibition is -12% (inactive).

On to `CCCCc1ccc(-n2c(C)c(COC(=O)NC)c(COC(=O)NC)c2C)cc1`, for which the growth inhibition was 59% (inactive).

Take `CCC(=O)c1cc(C(=O)C(=S)SC)cc(C(=O)C(=S)SC)c1`: the growth inhibition is 97% (active).

In the case of `CCn1c(O)c(C=Nc2ccccc2)s/c1=N/Nc1nc(-c2ccccc2)cs1`, the growth inhibition is -5% (inactive).

Consider `Cc1nc2ccccc2nc1NNc1ccccc1`, for which the growth inhibition is -5% (inactive).
